An excerpt weighted towards active compounds, which were near 1.9% of everything screened.
MOR-DOR ag-1: OPRM1-OPRD1 heterodimerization agonism | P35372+P41143 | cells, luminescence | activation, % at 9.3 µM | 0.3% of 340,000 active | AID 504326; in the data active = activation above about 18%;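 also: 0% = vehicle-treated cells and 100% = reference agonist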
MOR-DOR inv ag-1: mu-delta opioid heterodimer inverse agonism | 0.21% of 340,000 active | AID 504357 | inhibition, % at 9.3 µM | cell-based MOR-DOR heterodimer luminescence; in the data active = inhibition above about 22%, passing the limit was not always enough;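 also: 0% = cells with DMSO and 100% = wells without cells with DMSO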
bovine MsrA act: activators of bovine methionine sulfoxide reductase A. 0.3% of 360,000 active. activation, % at 10.6 µM. purified bovine MsrA, absorbance read-out; in the data active = activation above about 7.5%;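 also: 0% = vehicle and 100% = reference activator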
HTR5A ag: activates human HTR5A in OPRM1-OPRD1 agonist counter-screen | P47898 | HTR5A agonist assay, luminescence, cell-based | activation, % at 9.3 µM | 0.61% of 340,000 active | AID 504692; in the data active = activation mostly above about 9.5%, no sharp cut-off; inactive = mostly below about 7.6%;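 also: 0% = cells with vehicle only and 100% = reference agonist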
Target sequence (P47898 whole entry, looked up): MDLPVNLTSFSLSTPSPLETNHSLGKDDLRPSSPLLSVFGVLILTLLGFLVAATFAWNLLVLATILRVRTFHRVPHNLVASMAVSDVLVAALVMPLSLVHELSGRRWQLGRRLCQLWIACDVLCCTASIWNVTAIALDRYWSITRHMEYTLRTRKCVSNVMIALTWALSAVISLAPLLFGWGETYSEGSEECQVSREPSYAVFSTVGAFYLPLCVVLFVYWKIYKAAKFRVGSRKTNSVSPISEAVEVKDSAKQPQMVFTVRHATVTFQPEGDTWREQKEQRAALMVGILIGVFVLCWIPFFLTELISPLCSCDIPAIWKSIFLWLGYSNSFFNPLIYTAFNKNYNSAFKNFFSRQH
MsrA inh: inhibits bovine methionine sulfoxide reductase A; purified bovine MsrA, absorbance read-out; inhibition, % at 15.5 µM; 0.75% of 360,000 active; AID 651718; in the data active = inhibition above about 4.5%;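 also: 0% = vehicle wells with enzyme and 100% = reference inhibitor wells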
HTR5A inv ctr: counter-screen for OPRM1-OPRD1 inverse agonists: human HTR5A inverse agonism | inhibition, % at 9.3 µM | 0.083% of 340,000 active | HTR5A cell line, luminescence | P47898; in the data active = inhibition mostly above about 23%, no sharp cut-off; inactive = mostly below about 18%;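 also: 0% = cells with DMSO and 100% = no-cell wells with DMSO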
OPRM1-D1 inv cf: OPRM1-OPRD1 heterodimer inverse agonism, confirmation; inhibition, % at 9.3 µM; 20% of 580 active; cells expressing OPRM1/OPRD1 heterodimer, luminescence; AID 504900; shares compounds with MOR-DOR inv ag-1; in the data active = inhibition above about 32%;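 also: 0% = cells with DMSO and 100% = wells lacking cells with DMSO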
HTR5A inv count: HTR5A inverse agonism, opioid heterodimer counter-screen | shares compounds with MOR-DOR inv ag-1 | HTR5A-expressing cells, luminescence | inhibition, % at 9.3 µM | 580 tested, under 10 active | AID 504914;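 also: 0% = cells with DMSO and 100% = no-cell wells with DMSO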
MOR-DOR inv ag-2: inverse agonist of OPRM1-OPRD1 heterodimerization in HTR5A counter-screen; shares compounds with HTR5A inv ctr; U2OS counter-screen cells, complementation luminescence; inhibition, % at 9.3 µM; 190 tested, under 10 active;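 also: 0% = cells with DMSO and 100% = wells without cells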
HTR5A inv confrm: confirmation of human HTR5A inverse agonists; inhibition, % at 9.3 µM; shares compounds with HTR5A inv ctr; AID 504916; 190 tested, under 10 active; HTR5A-expressing cells, inverse agonism, luminescence;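 also: 0% = cells with DMSO and 100% = no cells with DMSO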
MOR-DOR ag-2: promotes OPRM1-OPRD1 heterodimerization in HTR5A counter-screen | shares compounds with HTR5A ag | U2OS counter-screen cells, complementation luminescence, 3 h | activation, % at 9.3 µM | 13% of 800 active | AID 504913; in the data active = activation above about 18%
HTR5A ag conf: HTR5A (human) agonism, confirmation; AID 504915; 17% of 800 active; HTR5A agonist cell assay, luminescence; activation, % at 9.3 µM; shares compounds with HTR5A ag; in the data active = activation above about 17%;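 also: 0% = cells with vehicle only and 100% = full reference agonist response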
* = called active by the depositor; x = not tested or not shown. Unless noted, no rule for the calls is given here.

SMILES	MOR-DOR ag-1	MOR-DOR inv ag-1	bovine MsrA act	HTR5A ag	MsrA inh	HTR5A inv ctr	OPRM1-D1 inv cf	HTR5A inv count	others
CC1CCCN(CC(=O)c2ccc(Cl)c(Cl)c2)C1 (stereo not drawn)	-14	71*	-1	-6	0	25	66*	5
CC(=O)/C=C/c1ccccc1	-2	12	0	1	-1	3	x	x
COP(=O)(OC)OC=C(Cl)Cl	x	x	x	x	0	x	x	x
COc1ccc2[nH]cc(CCN=C(N)N)c2c1	0	0	-11	6	-1	-15	x	x
CN(C)c1ccc(/C=C/c2cc[n+](C)c3ccccc23)cc1	-5	28	1	-10	1	38*	x	x	MOR-DOR inv ag-2=-485;HTR5A inv confrm=-16
Cc1cccc(CSc2nc3c(cc2C#N)CN(C)CC3)c1	-3	18	-2	20*	1	-51	x	x	MOR-DOR ag-2=0;HTR5A ag conf=0
O=C(NCCN1CCC2(CC1)C(=O)NCN2c1ccccc1)c1ccc(OC(F)(F)F)cc1	x	x	x	x	0	x	x	x
COc1nc2ccccc2nc1N1CCN(C)CC1	-1	7	-3	20*	2	-79	x	x	MOR-DOR ag-2=4;HTR5A ag conf=6
CCCCCN1C(=O)c2ccccc2[C@@]2(C(=O)OCC)Cc3cc(OC)ccc3[C@@H]12	x	x	2	x	1	x	x	x
CCC(=NCCc1c[nH]c2ccccc12)c1c(O)n(-c2ccc(C)cc2)c(=O)[nH]c1=O	0	2	-9	19*	0	-113	x	x	MOR-DOR ag-2=0;HTR5A ag conf=-8
Cc1ccc(N/N=C/c2c(O)n(-c3ccccc3)c(=O)[nH]c2=O)cc1	-7	32*	-3	0	0	0	-10	-1
CN1CCc2nc(SCc3ccccc3Br)c(C#N)cc2C1	-2	8	-2	-5	0	-39	x	x
Nc1cc(Cl)c2nonc2c1[N+](=O)[O-]	-8	40*	-6	-8	3	0	11	11
Cc1ccc2[nH]c(C)c(CCNCc3ccco3)c2c1	0	-2	-4	-1	2	5	x	x
CN1CC=C(c2c[nH]c3ccccc23)CC1	-1	6	-3	23*	0	-70	x	x	MOR-DOR ag-2=-2;HTR5A ag conf=-1
ON1C2CCCCC2N(O)C1c1ccccc1 (stereo not drawn)	-8	45*	-1	3	0	15	-37	-21
CC1=C(N2CC2)C(=O)C(CO)=C(N2CC2)C1=O	-10	42*	-1	-8	4	30	-4	0
C[C@H]1CNCCN1c1ccc(N2CC[C@@H](O)C2)c(C#N)c1	x	x	x	x	2	x	x	x
CCC(=NCCc1c[nH]c2ccccc12)c1c(O)n(C)c(=O)n(C)c1=O	1	-7	-2	40*	-1	-124	x	x	MOR-DOR ag-2=1;HTR5A ag conf=1
CCCCn1c(NC(=O)c2ccco2)c(C(=O)OCC)c2nc3ccccc3nc21	-8	45*	-1	-1	1	2	-14	-12
O=c1[nH]c2ccccc2n1C1CCN(C(CCc2ccccc2)c2nnnn2-c2ccc3c(c2)OCCO3)CC1 (stereo not drawn)	x	x	-4	x	2	x	x	x
CCCCOCCCn1c(N)c(C(=O)OCCOC)c2nc3ccccc3nc21	-7	33*	-3	1	2	-2	-9	-5
C[C@H]1CCC/C=C/[C@@H]2C[C@H](O)C[C@H]2[C@H](O)/C=C/C(=O)O1	-6	33*	-2	-2	0	0	-11	-4
O=C1C2CC(CN3CCCCC23)C2CCCCN12 (stereo not drawn)	x	x	-1	x	0	x	x	x
O=c1[nH]c(=S)n(Cc2ccc(F)cc2)c(O)c1/C=N/N1CCCCC1	-2	11	-1	6	2	4	x	x
SMILES	MOR-DOR ag-1	MOR-DOR inv ag-1	bovine MsrA act	HTR5A ag	MsrA inh	HTR5A inv ctr	OPRM1-D1 inv cf	HTR5A inv count	others
O=C(Nc1ccc(C(=O)O)cc1)Oc1ccc(N(CCCl)CCCl)cc1	x	x	-3	x	0	x	x	x
C=C(CO)CC1CC(O)[C@]2(C)OC3CC4OC5C[C@]6(C)O[C@]7(C)CCC8OC9C[C@]%10(C)OC%11C(C)=CC(=O)OC%11CC%10OC9C[C@@H](C)C8OC7CC6O[C@]5(C)C/C=C\C4OC3CC2O1 (stereo partly drawn)	-1	6	-3	-2	-1	2	x	x
C[C@H](Cc1ccc(OCC(=O)O)cc1)NC[C@H](O)c1cccc(Cl)c1	x	x	x	x	-1	x	x	x
COC(COC(N)=O)C1=C(N2CC2)C(=O)C(C)=C(N2CC2)C1=O (stereo not drawn)	3	-13	-2	1	1	-3	x	x
CN1C[C@H](CO)C=C2c3cccc4[nH]cc(c34)C[C@H]21	4	-22	-3	60*	0	13	x	x	MOR-DOR ag-2=11;HTR5A ag conf=2
CCCN(CCC)C1CCc2cccc(O)c2C1 (stereo not drawn)	-2	10	-2	46*	-1	-146	x	x	MOR-DOR ag-2=1;HTR5A ag conf=56*
COc1cc2c(c(OC)c1O)-c1ccc(OC)c(=O)cc1C(NC(=O)C(F)(F)F)CC2 (stereo not drawn)	0	-1	-11	5	4	-20	x	x
NCCc1c[nH]c2ccc(OCc3ccccc3)cc12	0	0	-1	33*	-1	-86	x	x	MOR-DOR ag-2=0;HTR5A ag conf=1
CC(=NCCc1c[nH]c2ccccc12)c1c(O)n(Cc2ccccc2)c(=O)[nH]c1=O	-1	4	0	8	2	-82	x	x
Clc1cc(I)cc(Cl)c1NC1=NCCN1	-1	6	0	43*	0	-154	x	x	MOR-DOR ag-2=1;HTR5A ag conf=-1
CC1=C[C@@H]2c3cccc4[nH]cc(c34)C[C@H]2N(C)C1	5	-23	1	26*	0	-93	x	x	MOR-DOR ag-2=1;HTR5A ag conf=34*
ClCCN(CCCl)c1ccc(C=Cc2ccncn2)cc1	x	x	-5	x	1	x	x	x
CCOc1ccc2nc(N=Nc3c(O)[nH]c(=S)[nH]c3=O)sc2c1	-7	32*	-5	-1	0	38	7	5
O=c1[nH]c2ccccc2n1C1CCN(Cc2ccc(-c3nc4ccc(F)cc4nc3-c3ccccc3)cc2)CC1	x	x	-2	x	2	x	x	x
CC1CCN(CC(=O)c2ccccc2Cl)CC1	-8	40*	-8	2	0	-5	25	1
CC1CN(O)C2CCc3nonc3C12O (stereo not drawn)	-9	43*	-1	-9	0	22	-23	-6
CCCCn1c(NS(=O)(=O)c2ccc(C)cc2)c(C(=O)OCC)c2nc3ccccc3nc21	-4	22	2	2	1	4	x	x

Source: PubChem BioAssay (The Scripps Research Institute Molecular Screening Center)
